Source: PubChem
Only some compounds are listed: those with a hit (about 4.1% of all), similar ones and a draw of the others.
DAX1 inh-1 = inhibitors of human orphan nuclear receptor DAX1 (NR0B1); P51843; HEK293 Gal4-DAX1 luciferase reporter, luminescence; inhibition, % at 6.75 µM; actives 0.99% (n = 340,000); AID 504766;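 active = inhibition above the mean over all tested compounds plus 3 SD, cut at about 4.2% in these data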;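 note: 0% = DAX1-transfected cells with DMSO and 100% = empty-vector control cells with DMSO; inhibition shows as a rise in luminescence from relieved DAX1 repression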
Target sequence (P51843 207-470 limits assumed): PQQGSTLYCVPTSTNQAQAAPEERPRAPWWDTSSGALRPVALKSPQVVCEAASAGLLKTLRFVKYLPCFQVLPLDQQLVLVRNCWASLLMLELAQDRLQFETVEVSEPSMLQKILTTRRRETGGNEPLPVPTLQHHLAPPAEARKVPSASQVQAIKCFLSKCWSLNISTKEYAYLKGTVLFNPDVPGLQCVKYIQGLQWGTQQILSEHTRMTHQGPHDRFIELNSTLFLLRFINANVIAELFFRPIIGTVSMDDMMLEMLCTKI
hcDAF-12 act = activates DAF-12 receptor from parasite H. contortus; HEK293 hcDAF-12 lit1-tk-luc reporter, luminescence; 0% DMSO, 100% Δ7-dafachronic acid; activation, % at 6.8 µM; actives 1.4% (n = 370,000);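 active = activation above the mean of all tested compounds plus 3 SD, cut at about 5.5% in these data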;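 note: 100% = response to 3 µM Δ7-dafachronic acid high control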
hgDAF12 agonist = hgDAF-12 agonism, primary luciferase screen | actives 1.8% (n = 370,000) | HEK293 GAL4-hgDAF12 UAS-luciferase reporter, agonist luminescence; normalized to butyrate control | activation, % at 6.8 µM;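 active = activation above a cutoff set at the mean of all screened compounds plus 3 SD, cut at about 10% in these data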;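 note: 0% = DMSO wells and 100% = sodium butyrate wells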
DAX1 inh-2 = blocks DAX1 repression of SF-1 activated StAR promoter; HEK293T StAR-luciferase reporter, SF-1/DAX-1 repression relief; inhibition, % at 6.8 µM; actives 1.1% (n = 370,000); AID 652010;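 active = inhibition above the mean over all tested compounds plus 3 SD, cut at about 3.6% in these data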;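 note: 0% = DAX-1 cells with DMSO and 100% = cells lacking DAX-1 with DMSO; higher inhibition means more luminescence from relief of DAX-1 repression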
ssDAF-12 act = activates DAF-12 receptor from parasite S. stercoralis; AID 652126; HEK293 ssDAF-12/GRIP1 lit1-tk-luc reporter, luminescence; % of 3 µM dafachronic acid response; activation, % at 6.8 µM; actives 1% (n = 370,000);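 active = activation above the mean over all tested compounds plus 3 SD, cut at about 0.9% in these data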;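 note: 0% = DMSO-only wells and 100% = 3 µM delta7-dafachronic acid wells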
* hit, by the source's call; · = no result given.

SMILES | DAX1 inh-1 | hcDAF-12 act | hgDAF12 agonist | DAX1 inh-2 | ssDAF-12 act
O=C(CSc1nnc(Cc2cc(=O)[nH]c(=O)[nH]2)n1-c1ccc(F)cc1)N1CCCCC1 | 7.9* | -1 | 6 | 0 | 0
Cc1ccc(Cc2c(-c3ccccc3)nc3c4ccccc4ccn23)cc1 | · | 4 | -1 | -1 | 0
O=C(Nc1ccc2[nH]ccc2c1)c1cccs1 | -1 | 2 | 11* | 2 | 0
O=C(NCCCN1CCCC1)c1ccc(CS(=O)(=O)c2ccc(Br)cc2)o1 | 0 | 2 | -2 | 1 | -2
Cc1cccc(C)c1NC(=O)c1cnccn1 | 0 | -2 | -1 | 0 | 1.0*
O=C(NN=C1CCCCCCC1)c1ccc(F)cc1 | 0 | 0 | 5 | 1 | -1
COc1ccc(C2CC(c3ccc(Cl)cc3Cl)n3nc(N)nc3N2)cc1 (stereo unspecified) | 5.2* | -2 | -1 | 0 | -1
O=C(O)/C=C/C(=O)NNc1ncnc2ccccc12 | 1 | 1 | 1 | 0 | 0
Nc1nc(CCl)nc(Nc2ccccc2)n1 | -2 | 2 | 3 | -1 | -2
CCCCSc1nnc2c(n1)[nH]c1ccccc12 | 1 | 0 | 7 | 1 | 0
Cn1cccc1C(=O)C(=O)Nc1ccccc1 | 1 | 5 | 13* | 3.8* | 1.0*
O=C(CSc1nnc(-c2cccnc2)n1Cc1ccco1)Nc1cc(Cl)ccc1F | · | -1 | -4 | 0 | -1
S=c1nc[nH]c2c1[nH]c1ccc(Cl)cc12 | 5.1* | 0 | -5 | -1 | 0
COc1cc(Cl)ccc1OCc1cc(C(=O)N2CCN(C)CC2)no1 | 0 | 1 | -2 | 0 | -1
Cc1ccc(CNC(=O)Nc2cccc(C)c2)cc1 | -1 | 4 | 13* | 0 | -1
COC(=O)c1c(NC(=O)C2CCCCC2C(=O)O)sc2c1CCCCC2 (stereo unspecified) | 4.9* | 3 | 3 | 2 | 0
O=C(CSc1nc2ccccc2nc1N1CCCCC1)NCc1ccc(Cl)cc1Cl | · | 0 | 2 | 0 | -1
CCn1cnc2cc(NCc3ccc(C)cc3)ccc21 | 2 | 1 | 4 | 4.4* | -1
COc1ccccc1NC(=O)NC(N)=O | 4.3* | -1 | 3 | 0 | -1
Cn1c(CNc2ccc(F)cc2)nc2ccccc21 | 3 | 6.5* | 13* | 2 | 3.1*
O=C(Nc1ccc(C(=O)NCCCN2CCN(c3ccccc3)CC2)cc1)C1=CSCCO1 | -1 | -3 | 0 | 0 | -1
Oc1ccccc1-c1ccn[nH]1 | 0 | 1 | 1 | 0 | -2
COc1ccc(C2=NN(CN3C(=O)C(=O)c4ccccc43)C(c3ccc(OC)cc3)C2)cc1 (stereo unspecified) | 0 | 1 | 11* | 0 | -1
COc1ccc(C(=O)COc2ccc(C)cc2NC(C)=O)cc1 | · | 2 | 10* | 2 | 0
Cc1cccc(NC(=O)c2ccc3c(c2)OCCO3)c1C | 0 | 4 | 12* | 2 | 0
SMILES | DAX1 inh-1 | hcDAF-12 act | hgDAF12 agonist | DAX1 inh-2 | ssDAF-12 act
O=c1c2ccccc2oc2cc(-c3ccc4[nH]ccc4c3)ccc12 | -2 | 3 | 11* | 0 | 0
CCn1ccc(C(=O)Nc2ccccc2SC)n1 | 0 | 1 | 11* | 1 | -1
O=C(c1ccncc1)N1CC[C@H]2[C@H](CCCN2Cc2ccccc2)C1 | · | -2 | 2 | 1 | -1
NS(=O)(=O)c1ccc(NC(=O)Nc2ccc(Cl)cc2)cc1 | 0 | 1 | 12* | -1 | -2
CCN(CC)C(=O)Cn1c2ccccc2c2nc3n(c(=O)c21)CCS3 | · | 0 | -2 | · | -1
O=S(=O)(c1ccccc1)N1CCCc2nc(-c3ccc(Br)cc3)ccc21 | · | 0 | 0 | 0 | -1
COc1cc([N+](=O)[O-])ccc1NC(=S)NNC(=O)CCC(=O)Nc1ccccc1Cl | 1 | -2 | 1 | -1 | 0
COc1cc(C=Nn2c(-c3ccc(F)cc3)n[nH]c2=S)ccc1OCc1ccccc1 | · | -1 | -2 | 1 | -2
CC(=O)c1ccc(NC(=O)CSc2nc(N3CCOCC3)nc(N3CCOCC3)n2)cc1 | 1 | 4 | 4 | 4.1* | 0
CC1CC(CC(=O)NNc2nc(-c3ccccc3)cs2)C(=O)O1 (stereo unspecified) | 6.1* | 0 | 0 | -2 | -1
COc1ccc(C(=O)N[C@H](C(=O)Nc2nc3c(s2)CCCC3)C(C)C)cc1 | 0 | 1 | 5 | 0 | -1
COc1ccc(S(=O)(=O)N2CCN(C(=O)C3CC3)CC2)cc1 | 4.2* | 0 | 3 | 0 | -1
COc1ccc(C(=O)N/C(=C\c2ccco2)C(=O)OCc2ccco2)cc1 | 5.5* | -1 | 1 | 0 | 0
O=C(COC(=O)COc1ccccc1)NC1CCCC1 | 0 | 0 | 3 | 0 | -1
CCOc1ccc(/C=N/n2c(-c3ccccc3)n[nH]c2=S)cc1 | 5.8* | -2 | 0 | 0 | -1
Cc1cc(N=Nc2ccccc2)cc(C)c1NC(=O)C(F)(F)F | 5.1* | 2 | 9 | 3 | 0
COc1cc(C)ccc1OCc1cc(C(=O)N2CCC(c3ccc(F)cc3)C2)no1 (stereo unspecified) | 3 | 5 | 13* | 1 | 1
O=C(N/N=C/c1ccc(F)cc1)c1ccccc1 | 5.2* | 3 | 13* | 3 | 0
O=C(Nc1ccccc1[N+](=O)[O-])C1COc2ccccc2O1 (stereo unspecified) | 8.7* | 5 | 7 | 2 | 0
CCCC(=O)Oc1cccc(C2NC(=O)c3ccccc3O2)c1 (stereo unspecified) | 2 | -2 | 0 | 0 | 1
Cc1ccccc1C(=O)NC1CCCCN(C)C1=O (stereo unspecified) | · | 0 | -3 | 1 | -1
Nc1nc(Nc2ccccc2)nc(NC2CCCCC2)c1[N+](=O)[O-] | 0 | 0 | 1 | 0 | -1
O=C1c2ccccc2NC(c2ccccc2O)N1O (stereo unspecified) | 0 | 1 | 2 | 0 | -1
COc1ccc(-c2nc3c4ccccc4ccn3c2CN2CCCCC2)cc1OC | 0 | 1 | 2 | -1 | -1
C=CCN1C(=O)[C@@H](CC(=O)NCc2ccc(C)o2)[C@]2(C(=O)OC)CCCCC=C12 | · | 0 | 1 | 0 | -1
COC(=O)[C@H](Cc1ccccc1)N1CC(N2CCCC2)CS1(=O)=O (stereo partly specified) | · | 2 | 6 | 0 | -1
Oc1ccc(N=Nc2ccccc2)o1 | -2 | 0 | 0 | 0 | 4.4*
